Out of some 310,000 compounds screened, about 14,000 (4.5%) showed an effect of 50% or more. Effects have a minus sign here. Only a selection was taken, and strong results are over-represented in it overall.
biological target: human ether-à-go-go-related gene (hERG) potassium channel (human, UniProt Q12809); assay: primary screen, population patch clamp on CHO cells stably expressing hERG; higher = less effect of the substance
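Also: peak tail current of the secondary pulse compared with the same well before compound.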

Chain of human ether-à-go-go-related gene (hERG) potassium channel (Q12809 whole entry, looked up): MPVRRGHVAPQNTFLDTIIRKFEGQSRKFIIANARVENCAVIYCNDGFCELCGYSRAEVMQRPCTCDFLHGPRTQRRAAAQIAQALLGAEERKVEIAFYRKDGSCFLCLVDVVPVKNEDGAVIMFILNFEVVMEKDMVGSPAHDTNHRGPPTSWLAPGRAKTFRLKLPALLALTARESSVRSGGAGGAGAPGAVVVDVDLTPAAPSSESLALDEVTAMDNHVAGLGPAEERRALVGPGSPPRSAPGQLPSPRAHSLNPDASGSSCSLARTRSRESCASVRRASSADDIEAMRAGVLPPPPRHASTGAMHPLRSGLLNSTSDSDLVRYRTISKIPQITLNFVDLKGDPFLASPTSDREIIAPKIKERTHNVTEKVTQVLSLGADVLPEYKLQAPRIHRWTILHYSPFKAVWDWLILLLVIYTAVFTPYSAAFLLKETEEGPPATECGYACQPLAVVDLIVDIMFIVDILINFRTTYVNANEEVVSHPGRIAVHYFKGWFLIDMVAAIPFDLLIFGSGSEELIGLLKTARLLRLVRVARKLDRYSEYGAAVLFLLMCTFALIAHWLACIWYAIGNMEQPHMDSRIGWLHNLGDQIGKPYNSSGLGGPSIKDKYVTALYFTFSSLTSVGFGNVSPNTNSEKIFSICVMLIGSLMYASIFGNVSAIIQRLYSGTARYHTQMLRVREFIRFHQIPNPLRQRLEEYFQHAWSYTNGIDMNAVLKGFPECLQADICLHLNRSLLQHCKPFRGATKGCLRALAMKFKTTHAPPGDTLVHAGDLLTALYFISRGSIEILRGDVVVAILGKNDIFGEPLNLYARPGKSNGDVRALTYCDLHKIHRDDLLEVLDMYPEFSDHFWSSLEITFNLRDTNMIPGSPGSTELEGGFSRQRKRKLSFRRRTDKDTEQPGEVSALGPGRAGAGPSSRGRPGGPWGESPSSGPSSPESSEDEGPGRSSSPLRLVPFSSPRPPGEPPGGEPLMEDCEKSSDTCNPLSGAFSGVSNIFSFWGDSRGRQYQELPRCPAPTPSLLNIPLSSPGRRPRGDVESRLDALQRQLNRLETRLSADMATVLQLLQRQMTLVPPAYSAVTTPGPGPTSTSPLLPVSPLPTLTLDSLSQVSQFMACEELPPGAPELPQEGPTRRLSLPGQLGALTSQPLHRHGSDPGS

Row | SMILES | hERG current change (%, negative = inhibition) at 10uM [%]
1 | O=C(NC1CCCCCC1)c1cccnc1Sc1ccccc1 | -15.4
2 | CCN(CC)c1ccc(NC(=O)CSc2nnc3nc(C)cc(C)n23)cc1 | -0.579
3 | CCOC(=O)C1(CCc2ccccc2)CCN(Cc2c(O)cccc2OC)CC1 | -95.1
4 | CCOC(=O)/C(C#N)=C\C=C1C=CN(C)C=C1 | 0.0919
5 | CCOCCn1c(CN2CCN(c3ccc(OC)cc3)CC2)nc2c1c(=O)n(C)c(=O)n2C | -41.2
6 | CN(C)C=O.CNC(=O)CSc1nc2nc(C)cc(C)n2n1 | 0.176
7 | COc1ccc(OC)c(NC(=O)CSc2nc3ccccc3c(=O)n2CC2CCCO2)c1 (stereo not shown) | -41.2
8 | O=C(NCCCn1ccnc1)c1cc(-c2cccnc2)nc2ccc(Br)cc12 | -45.1
9 | CN(C)CCn1cnc2c(c1=N)C(c1ccccc1)c1ccc3ccccc3c1O2 (stereo not shown) | -79.2
10 | CC(=O)Nc1ccn(-c2ccccc2)n1 | 8.89
11 | CCCCCCSc1ncc(C#N)c(N)n1 | -4.45
12 | NC(=O)c1cc(S(=O)(=O)N2CCN(c3cccc(Cl)c3)CC2)cs1 | 28.1
13 | COc1ccc(-c2cc(=O)n(-c3nc4ccccc4[nH]3)[nH]2)cc1 | -53.1
14 | Cn1c(-c2ccc(F)cc2)cnc1SCC(=O)N1CCCc2ccccc21 | -24.8
15 | CCn1c(CC(=O)Nc2cccc(OC)c2)nnc1SCC(=O)Nc1nccs1 | -2.39
16 | O=C(c1ccc(Cl)cc1)N1CCN(C(=O)c2ccco2)CC1 | -21
17 | N#Cc1ccc(CN2CCN(C(=O)c3ccc(S(=O)(=O)N4CCCCCC4)cc3)CC2)cc1 | -40.9
18 | CCOC(=O)c1c(NC(=O)CSc2nnnn2-c2ccccc2)sc2c1CC(C)(C)NC2(C)C | -64.3
19 | CCCCCCC(=O)N/N=C/c1c(O)n(C2CC2)c(=S)[nH]c1=O | -4.67
20 | Nc1nc(Cl)cc(-c2ccccc2)n1 | -4.54
21 | CC(C)CNC(=O)COC(=O)/C=C/c1ccccc1[N+](=O)[O-] | 5.61
22 | CC(C)Cn1nc(C(=O)Nc2cccc(C(=O)NC3CC3)c2)c2ccccc2c1=O | -71.6
23 | CCOC(=O)N1CCN(C(=O)CSc2nnc(-c3ccccc3OC)o2)CC1 | -12.9
24 | CCOC(=O)c1cccc(NC(=O)/C=C/c2cccc([N+](=O)[O-])c2)c1 | -15.4
25 | Nc1cc([N+](=O)[O-])ccc1O | 6.95
26 | O=C(NCCN1C(=O)S/C(=C\c2ccc(F)cc2)C1=O)c1cccc(S(=O)(=O)N2CCOCC2)c1 | -3.04
27 | CC[N+](CC)(CCCCS(=O)(=O)[O-])CCNP1(=O)C=C(c2ccccc2)OC(c2ccccc2)=C1 | 9.75
28 | CC(C)N(Cc1cnn(C)c1)Cc1nc(-c2ccc(Cl)cc2)no1 | 3.63

Row | SMILES | hERG current change (%, negative = inhibition) at 10uM [%]
29 | CN(CC(=O)Nc1ccc(Cl)c(Cl)c1)CC(=O)Nc1ccc2c(c1)OCO2 | -3.52
30 | CCOc1cccc(C2C(C(=O)c3ccc(C)o3)=C(O)C(=O)N2c2nccs2)c1 (stereo not shown) | 0.752
31 | CN(C)CCC(O)(c1ccccc1)c1ccccc1.Cl | -20.2
32 | COc1cccc(-n2cc(CNCc3c(C(=O)N(C)C)nc4ccc(Cl)cn34)cn2)c1 | -55.9
33 | CCn1c(SCC(=O)Nc2nc3ccc(OC)cc3s2)nnc1-c1ccoc1C | -32.3
34 | COc1ccc([N+](=O)[O-])cc1NC1CCN(C(=O)c2cccs2)CC1 | -85.7
35 | O=C(CSc1ncnc2c1cnn2-c1ccc(F)cc1)NCC1CCCO1 (stereo not shown) | 13.7
36 | O=S(=O)(c1cc(C(F)(F)F)ccc1Cl)N1CCN(c2ccccn2)CC1 | -26.3
37 | Cc1ccccc1NC1=CC(=O)CC(C)(C)C1 | -0.789
38 | CCN(CC)CCn1c(=S)[nH]c2cc(Cl)ccc2c1=O | -63.2
39 | COCCNC(=O)CSc1nc2nn(-c3ccccc3)c(=O)c-2c2n1CCCCC2 | 23.2
40 | OC(COc1ccc(OCC(O)CN2CCN(Cc3ccccc3)CC2)cc1)CN1CCN(Cc2ccccc2)CC1 (stereo not shown) | 5.65
41 | CCN(CC(=O)Nc1c(F)cccc1F)C(=O)C1CCC1 | -13.8
42 | Cc1ccccc1CC1(CO)CCCN(C(=O)Cc2c(F)ccc(F)c2F)C1 (stereo not shown) | -0.736
43 | COc1ccc(CC(=O)Nc2cccc(-c3nnc(-c4cccc(C)c4)o3)c2)cc1OC | 11.3
44 | CCOCC(=O)Nc1c(C(=O)OCC)oc2ccccc12 | -11.1
45 | O=C(NCCCN1CCN(c2ccc(F)cc2)CC1)c1cccc(N2CCCC2=O)c1 | -48.5
46 | COC(=O)C1CCN(C(=O)COC(=O)c2n[nH]c3ccccc23)CC1 | 10.8
47 | CCCc1cc(=O)n(-c2nc3ccccc3s2)[nH]1 | 11.2
48 | COc1ccc(Nc2nc(N)nc(CSc3nccn3C)n2)cc1 | 4.64
49 | Cc1ccc(S(=O)(=O)N2CCOC23CCN(C(=O)c2cc(Cl)ccc2Cl)CC3)cc1 | -47.6
50 | Cc1ccc(CN2CCC(C(=O)Nc3cccc(-c4cccc(F)c4)c3)CC2)o1 | -69.1
51 | COn1c(SCc2ccc(C)cc2C)nc2ccccc2c1=O | 7.64
52 | COc1cc2cc(C(c3nnnn3Cc3ccc(F)cc3)N3CCCCCC3)c(=O)[nH]c2cc1OC (stereo not shown) | -74
53 | O=C(N/N=C\c1cn[nH]c1-c1ccccc1)c1ccc([N+](=O)[O-])cc1 | -64.9
54 | CS(=O)(=O)N(CC(=O)NCc1ccncc1)C1CCCCC1 | 1.91
55 | COc1ccc(-c2nnc3sc(-c4ccccn4)nn23)cc1 | -13.2

Source: article PMC4336329 (PLoS ONE, 2015)
